# TLR9-MyD88 inh = inhibitors of human TLR9-MyD88 binding; actives 0.21% (n = 340,000); inhibition, % at 4.98 µM; CHO BLA complementation TLR9-MyD88, CCF4 FRET ratio; Q9NR96+Q99836; AID 504734;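 active = inhibition above the mean over all tested compounds plus 3 SD, cut at about 21% in these data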;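 also: 0% = DMSO only wells and 100% = clavulanate BLA inhibitor control wells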
# TLR4 MyD88 comp = blocks binding of human TLR4 to MyD88; O00206+Q99836; HeLa CL3-4 TLR4/MyD88 BLA complementation, FRET ratio; inhibition, % at 8.4 µM; actives 0.18% (n = 200,000); in the data active = inhibition above about 25%;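 also: 0% = vehicle and 100% = reference inhibitor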
# GRK2 inh = human GRK2 inhibition via aptamer displacement | actives 0.59% (n = 330,000) | inhibition of aptamer binding, % at 10 µM | bead flow cytometry, FAM-aptamer displacement from GRK2 | AID 488847;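 active = inhibition of aptamer binding above 40%, roughly 3 SD of noise, on plates passing a quality check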;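 also: median bead fluorescence of bound FAM aptamer so fluorescent compounds give negative values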
# ANO1 block = mouse TMEM16A channel inhibition, primary screen. HEK293 TMEM16A/YFP iodide influx fluorescence, ionomycin. normalized B-score (activity score, 25-100; higher = stronger inhibition) at 10 µM. actives 1.2% (n = 310,000). Q8BHY3. AID 588511;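 active = ratio plate-corrected score three or more library SD toward inhibition, starting fluorescence score within five deviations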;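 also: score derived from kinetic fluorescence span divided by baseline fluorescence per well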
# ANO1 activ = activators or potentiators of mouse TMEM16A chloride channel; Q8BHY3; HEK293 TMEM16A/YFP-H148Q/I152L, iodide quench fluorescence; active compounds read low; B-score at 10 µM; actives 0.3% (n = 340,000); AID 623877;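 active = fluorescence-ratio B-score plate-corrected deviation score at least 3 library SD below zero, with starting fluorescence score within 5 deviations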;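 also: channel opened by trigger with iodide after compound preincubation; score built on the fluorescence ratio of max minus min over baseline; more negative score means more quench and so TMEM16A activation or potentiation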
# NOD2 RIPK2 PPI = blocks binding of human NOD2 to RIPK2; O43353; CHO BLA complementation NOD2-RIPK2, CCF4 ratio; inhibition, % at 4.98 µM; actives 0.38% (n = 360,000); in the data active = inhibition above about 21%;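 also: 0% = vehicle only and 100% = reference blocker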
# TLR4 MyD88 cnf = confirmation of human TLR4-MyD88 binding inhibitors; shares compounds with TLR4 MyD88 comp; HeLa CL3-4 BLA complementation, CCF4 FRET ratio; inhibition, % at 8.4 µM; actives 50% (n = 350); AID 941;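 active = mean inhibition across three repeat runs above about 25% carried over from the earlier screen, limit read from the data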;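 also: plate controls were DMSO only for no effect and clavulanic acid blocking BLA at full dose for full effect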
# BLA inh HeLa = counter-screen for TLR4-MyD88 inhibitors: beta-lactamase reporter inhibitors; shares compounds with TLR4 MyD88 comp; HeLa BLA reporter, CCF4 FRET ratio; inhibition, % at 8.4 µM; actives 63% (n = 350);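 active = mean inhibition over three repeats above about 26% taken from the earlier screen, limit read from the data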;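 also: HeLa cells stably expressing beta-lactamase reporter as counterscreen for TLR4-MyD88 inhibitors; 0% = DMSO and 100% = clavulanic acid full inhibition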
# TLR9-MyD88 conf = confirmation of human TLR9-MyD88 binding inhibitors | shares compounds with TLR9-MyD88 inh | CHO TLR9/MyD88 BLA complementation, CCF4 FRET ratio | inhibition, % at 4.98 µM | actives 51% (n = 680);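 active = mean inhibition across three repeats above about 21% taken from the earlier screen, limit read from the data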;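 also: blue over green emission ratio reports constitutive TLR9 MyD88 association via BLA complementation; 0% = DMSO vehicle wells and 100% = clavulanate BLA inhibitor wells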
# BLA counter-1 = counter-screen for TLR9-MyD88 inhibitors: non-selective beta-lactamase inhibitors | shares compounds with TLR9-MyD88 inh | CHO-BLA cells, CCF4 FRET ratio, BLA reporter | inhibition, % at 4.98 µM | actives 7% (n = 680);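 active = mean inhibition above a 50% cutoff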;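 also: counterscreen of TLR9-MyD88 hits on CMV-driven BLA in CHO-K1 cells; 0% = DMSO alone and 100% = clavulanate blocking BLA; higher means less blue over green ratio so more BLA blockade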
# TLR9 CHO cytotox = counter-screen for TLR9-MyD88 inhibitors: cytotoxicity in CHO cells. shares compounds with TLR9-MyD88 inh. actives 39% (n = 680). inhibition, % at 4.98 µM. luminescence. AID 588336; in the data active = inhibition above about 11%
# NOD2-RIPK2 conf = confirmation of human NOD2-RIPK2 interaction inhibitors; shares compounds with NOD2 RIPK2 PPI; CHO cells, NOD2-RIPK2 BLA complementation, CCF4 FRET; inhibition, % at 4.98 µM; actives 70% (n = 1,200); AID 624370;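 active = mean inhibition across replicates above a set limit taken from the earlier primary screen, cut at about 21% in these data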;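 also: 0% = DMSO-only wells and the high end = clavulanate BLA-blocked wells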
# BLA counter-2 = hits BLA reporter in NOD2-RIPK2 inhibitor counterscreen; actives 57% (n = 1,200); inhibition, % at 4.98 µM; shares compounds with NOD2 RIPK2 PPI; AID 624371; CHO BLA reporter, CCF4 FRET ratio;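 active = mean inhibition above the low-control mean inhibition plus three low-control SD, cut at about 11% in these data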;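 also: 0% = DMSO only wells and 100% = clavulanate high control wells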
# * marks the source's active call; other numbers are inactive results; i = inactive; . = no result given. Compounds with a hit are over-represented: about 2.2% of the library has one in this group of screens.
SMILES,TLR9-MyD88 inh,TLR4 MyD88 comp,GRK2 inh,ANO1 block,ANO1 activ,NOD2 RIPK2 PPI,TLR4 MyD88 cnf,BLA inh HeLa,TLR9-MyD88 conf,BLA counter-1,TLR9 CHO cytotox,NOD2-RIPK2 conf,BLA counter-2
Nc1ccc2c(C(F)(F)F)cc(=O)oc2c1,55.4*,49.0*,1.0,i,i,50.6*,40.5*,66.0*,36.2*,40.5,-1.1,63.7*,67.8*
CCN(CC)c1ccc(-c2nc3cnccn3c2NC2CCCC2)cc1,36.2*,51.8*,0.0,i,i,21.9*,31.1*,60.8*,36.9*,39.6,0.9,55.6*,66.2*
COC(=O)c1ccc2nc(-c3ccc(Cl)cc3)c(Cc3ccsc3)n2c1,.,.,.,.,.,-6.3,.,.,.,.,.,.,.
O=C(CN1CCCCC1)NC(=O)NC1CCCC1,-4.7,-17.8,0.0,i,i,1.5,.,.,.,.,.,.,.
CCNc1ccc2c(Cl)cc(=O)oc2c1,33.9*,32.4*,1.0,i,i,29.9*,20.7,35.7*,.,.,.,44.0*,32.5*
O=C(c1[nH]c(C(F)(F)F)nc1-c1ccccc1)N1CCN(c2cccc(C(F)(F)F)n2)CC1,.,.,.,.,.,-3.4,.,.,.,.,.,.,.
COc1cccc(-c2cnc3c(NC(C)=O)cc(-c4ccsc4)cn23)c1,.,.,.,.,.,4.9,.,.,.,.,.,.,.
O=C(CNc1ccc(Br)cc1)Nc1cccc(S(=O)(=O)N2CCCC2)c1,-3.6,.,0.0,.,i,4.4,.,.,.,.,.,.,.
O=C(Nc1nccs1)C(Br)C(Br)c1ccccc1 (stereo unspecified),-8.0,.,0.0,i,i,1.6,.,.,.,.,.,.,.
COCCN(CC(=O)NC1CCCCC1)C(=O)/C=C/C(=O)c1ccc(OC)cc1O,20.6,31.1*,.,.,i,49.8*,26.9*,-8.3,.,.,.,90.9*,12.0*
O=C(/C=C/c1ccco1)Nc1cccc(S(=O)(=O)N2CCOCC2)c1,-2.1,0.4,0.0,i,i,-0.2,.,.,.,.,.,.,.
COc1ccc(OC)c2c1C(=O)c1ccccc1C2=O,.,15.8,2.0,i,.,.,.,.,.,.,.,.,.
O=C1Cc2ccccc2C(=O)N1Cc1cccc(Cl)c1,7.3,.,3.0,i,i,-9.5,.,.,.,.,.,.,.
COc1ccc(/C=c2/sc3n(c2=O)C(c2ccccc2OC)C2=C(N=3)c3ccccc3CC2)cc1O (stereo unspecified),17.3,27.3*,5.0,i,i,35.2*,18.2,44.8*,.,.,.,25.6*,31.4*
CCN1/C(=C/C=C/c2oc3ccc(-c4ccccc4)cc3[n+]2CC)Oc2ccc(-c3ccccc3)cc21,25.3*,39.7*,0.0,i,i,47.1*,35.1*,57.5*,25.2*,27.0,69.0*,66.5*,56.6*
Cn1c(-c2c(N)n(CCc3ccccc3)c3nc4ccccc4nc23)nc2ccccc21,61.5*,69.3*,4.0,i,i,69.5*,50.9*,84.4*,55.0*,56.0*,0.7,72.8*,75.4*
C=CCN1C(=O)c2cccc3c(N4CCCCC4)ccc(c23)C1=O,8.2,50.7*,6.0,i,i,22.4*,36.3*,60.7*,.,.,.,61.0*,63.7*
Cn1c(-c2c(N)n(CCCc3ccccc3)c3nc4ccccc4nc23)nc2ccccc21,31.8*,47.5*,.,.,i,58.2*,54.4*,85.9*,61.7*,63.1*,-1.9,78.7*,79.7*
CC(CNC(=O)CCC(=O)N1CCOc2ccccc21)c1ccccc1 (stereo unspecified),6.2,.,0.0,i,i,1.9,.,.,.,.,.,.,.
COc1ccc(-c2cc(=O)oc3c(O)c(O)ccc23)cc1,-0.6,.,3.0,i,i,-12.5,.,.,.,.,.,.,.
COc1cc2nc(/C=C/c3ccc(N(C)C)cc3)sc2cc1SC,31.8*,64.1*,4.0,i,i,41.0*,65.0*,95.8*,53.0*,59.4*,1.1,77.7*,82.1*
COc1ccc(C(=O)c2sc3nc(C)cc(-c4cccs4)c3c2N)cc1,56.4*,34.5*,.,.,i,63.8*,13.7,19.7,45.3*,46.0,2.0,36.5*,71.3*
O=C1c2cccc3c(N4CCCCC4)ccc(c23)C(=O)N1c1cccc(O)c1,42.0*,50.4*,0.0,i,i,53.8*,35.0*,55.1*,34.6*,33.2,10.6*,61.2*,67.9*
O=C(Nc1ccc(Cl)c(Cl)c1)c1ccc(Cl)c(Cl)c1,4.9,.,0.0,i,i,-5.9,.,.,.,.,.,.,.
C[C@@H](NC(=O)c1[nH]cnc1C(=O)Nc1ccccc1)c1ccccc1,10.6,.,1.0,.,i,8.5,.,.,.,.,.,.,.
CNC(C)C(=O)NC(C(=O)N1CCCC1C(=O)NC1CCCc2ccccc21)C(C)C (stereo unspecified),6.7,.,2.0,.,i,4.8,.,.,.,.,.,.,.
COc1ccccc1C(=O)NCC(=O)OCCCOC(=O)CNC(=O)c1ccccc1OC,-1.3,.,0.0,i,i,5.7,.,.,.,.,.,.,.
CCCN(CCC)CC(O)Cn1cc(/C=C/C(=O)c2cccs2)c2ccccc21 (stereo unspecified),39.7*,39.0*,0.0,i,i,38.7*,32.2*,62.5*,20.8*,21.2,1.1,45.6*,44.0*
CCCCCCn1c(=O)[nH]c2nc3cc(N)c(C)cc3nc2c1=O,32.0*,28.0*,.,.,i,41.7*,17.5,43.2*,19.8,18.9,-4.9,45.2*,49.2*

# Screening data from PubChem BioAssay.
